This note sets out measurements from PubChem BioAssay (NCI).

The panel holds about 83,000 compounds, 20% with a hit somewhere; the sample as a whole holds those more often.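 Values shown are percent growth following 48 h exposure of cells in 96-well plates to a single concentration of compound; below 10 was considered active.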 Unmarked numbers belong to inactive results. Activity calls are given as the source filed them.

Test in all cases: NCI-60 one-dose screen, 48 h (100 = growth as untreated, 0 = no growth, -100 = all killed)
Common to all, as to settings: 10 µM unless noted

In assay [1] the test system is DU-145 prostate.
Assay [2] relates to K-562 leukemia.
In assay [3] the test system is MALME-3M melanoma.
In assay [4] the test system is MDA-MB-231 breast.
Assay [5] deals with RXF 393 renal.
For assay [6], the system named is SF-268 CNS.
The subject of assay [7] is SF-295 CNS.
For assay [8], the system named is SF-539 CNS.
The test system of assay [9] is UACC-257 melanoma.
Assay [10] has as its system M14 melanoma.
Assay [11] deals with HCT-15 colon.
For assay [12], the system named is HT29 colon.
In assay [13] the test system is SNB-75 CNS.
The test system of assay [14] is SNB-19 CNS.
For assay [15], the system named is U251 CNS.
The subject of assay [16] is UACC-62 melanoma.
In assay [17] the test system is LOX IMVI melanoma.
The subject of assay [18] is SK-MEL-28 melanoma.
The test system of assay [19] is SK-MEL-5 melanoma.
Assay [20] deals with PC-3 prostate.

For the molecule `O=C(COc1ccc(/C=C2\COc3ccccc3C2=O)cc1)Nc1nccs1`, the growth is 107% in assay [1]; -8.33% (active) in assay [2]; 88.5% in [3]; 95.9% in [4]; 96.4% in assay [5]; 92.8% in [6]. Besides, the growth is 112% in [7]; 85.9% in assay [8]; 98.5% in assay [9]; 93.2% in assay [10]; 72.6% in [11]; 39.1% in assay [12]. The growth in [13] is 84.6%; in [14], 88.2%; in assay [15], 73%; in [16], 96.4%; in assay [17] it was 63.2%; in assay [18], 86.5%.

Turning to `Cn1cc(C(=O)c2nc(-c3c[nH]c4ccc(Br)cc34)no2)c2cc(F)ccc21`, the growth in assay [1] was 106%; in assay [2] it was 102%; in assay [3], 96.1%; in assay [4], 89%; in [5] it was 109%; in assay [6], 99.2%. Also, the growth in assay [7] was 97.6%; in [8], 99.1%; in assay [9], 99.7%; in [10], 100%; in assay [11], 92.1%; in [12], 102%. Further, the growth in assay [13] is 74.8%; in assay [14], 99.1%; in assay [15], 100%; in assay [19], 83.8%; in assay [16], 78%; in [17], 95.4%. In addition, in [18], the growth is 105%.

As to `COc1ccc(-n2nc(C)c3c(Nc4ccc(NC(=O)Nc5c(Cl)cccc5Cl)cc4)ncnc32)cc1`, the growth was 51.4% in [1]; 79.1% in assay [2]; 31.3% in assay [3]; 30.6% in [4]; 26.2% in assay [5]; 59.4% in assay [6]. Also, the growth was 85.2% in assay [7]; 30% in assay [8]; 53% in assay [9]; 82.2% in [10]; 72.2% in assay [11]; 31.4% in [12]. The growth in assay [13] is 55.9%; in assay [14], 79.4%; in [15], 63.3%; in assay [19], 5.92% (active); in assay [16], 46.7%; in assay [17], 39.1%. Besides, the growth in assay [18] is 81.9%.

Take `C=C1c2nc3ccccc3n2C=C(c2ccc(Cl)cc2)N1Cc1ccc(OC)cc1`: the growth in assay [1] is 103%; in assay [2], 59.2%; in assay [3], 99.3%; in [4], 90.1%; in [5], 77.5%; in assay [6], 96.1%. Further, the growth was 94.9% in assay [7]; 105% in assay [8]; 90% in assay [9]; 81.1% in assay [10]; 67.3% in assay [11]; 88.8% in [12]. Besides, the growth in assay [13] is 103%; in assay [14], 79.1%; in assay [15] it was 92.8%; in assay [19] it was 72.3%; in assay [16], 68%; in [17], 87.5%. Also, in assay [18], the growth is 88.9%.

For `CN(C)S(=O)(=O)c1ccc(S(=O)(=O)Nc2cccc(Cl)c2N2CCCCC2)cc1`, the growth in assay [1] was 89.1%; in assay [2], 55.6%; in [3] it was 106%; in assay [4], 66.6%; in assay [5], 88%; in [6], 89.5%. Besides, the growth in assay [7] was 78.1%; in assay [8], 94%; in assay [9] it was 74.1%; in assay [10], -35.4% (active); in [11] it was 79.9%; in assay [12] it was 91.8%. For the same molecule, the growth in [13] was 64.2%; in assay [14], 84.9%; in assay [20], 60.3%; in assay [19], 80.7%; in assay [16], 57.8%; in assay [17], 67.4%. In [18], the growth was 59.9%.

As to `COc1ccc(S(=O)(=O)N2CC3(COC3)C2)cc1NC(=O)c1[nH]c(C)c2c1CCCCC2=O`, the growth is 79.6% in assay [1]; 45.1% in [2]; 61.1% in assay [3]; 47.1% in assay [4]; 76% in [5]; 78.1% in assay [6]. In addition, the growth was 52.8% in assay [7]; 45.3% in [8]; 51.9% in assay [9]; 58.1% in [10]; 70.1% in assay [11]; 19.2% in assay [12]. The growth is 19.4% in [13]; 54.9% in assay [14]; 62.8% in assay [15]; 46.5% in [19]; 23.4% in assay [16]; 17.3% in [17]. Besides, in assay [18], the growth was 73.7%.

With `COc1ccc2c(c1)c(-c1nonc1-c1cn(C)c3ccccc13)cn2C`, the growth in assay [1] was 14.7%; in assay [2], 10.5%; in assay [3], 51.9%; in assay [4] it was 28.4%; in [5], -9.91% (active); in assay [6] it was 63%. For the same molecule, the growth in [7] is 32%; in assay [8], -9.13% (active); in assay [9], 66.5%; in [10], 24.4%; in assay [11] it was 25.7%; in [12], 8.38% (active). The growth in assay [13] was -6.82% (active); in [14] it was 34.9%; in assay [19], 13.3%; in [16], 38%; in [17], 47.2%; in assay [18], 63.1%.

Regarding `C=CC(=O)Nc1cccc(-c2nc(SC)nc(Nc3cccc(OC)c3)c2C#N)c1`, the growth in assay [1] is 54.6%; in [2], 54.6%; in assay [3], 77.6%; in assay [4], 71.4%; in assay [5], 36.9%; in [6] it was 57.1%. Moreover, the growth in assay [7] was 77.8%; in assay [8], 71.3%; in assay [9], 82.3%; in assay [10] it was 60.6%; in [11] it was 52.5%; in assay [12], 56.9%. Moreover, the growth is 18% in assay [13]; 53.1% in [20]; 77% in assay [19]; 78.1% in [16]; 72.1% in [17]; 87% in [18].

Turning to `Cc1ccc(/C=C2\SC(=S)N(CC(=O)NCCCN3CCOCC3)C2=O)cc1`, the growth in [1] is 104%; in [2], 89.6%; in assay [3] it was 95.1%; in [4], 91.9%; in [5], 101%; in [6], 96.5%. The growth is 91.1% in [7]; 93.7% in assay [8]; 101% in assay [9]; 102% in assay [10]; 96.3% in assay [11]; 109% in assay [12]. Also, the growth in assay [13] is 87.2%; in [14], 94.5%; in [19], 97.1%; in [16] it was 99.7%; in [17] it was 91.7%; in [18], 100%.

As for `COC[C@H](C)n1c(C2CCOCC2)nc2cnc3cc(-c4c(C)noc4C)c(OC)cc3c21`, the growth in [1] is 77.5%; in assay [2] it was 39.1%; in assay [3] it was 75.7%; in assay [4] it was 55.4%; in assay [5] it was 67%; in assay [6], 76.7%. The growth in assay [7] was 53.7%; in assay [8] it was 40.7%; in assay [9], 38.3%; in [10] it was 42.5%; in assay [11], 34.6%; in [12], 23.4%. Moreover, the growth is 31.2% in assay [13]; 54.1% in assay [15]; 44.8% in assay [20]; 31.7% in assay [16]; 27% in assay [17]; 59% in assay [18].

`COc1cccc(/C=C2\SC(=Nc3ccc(NC(C)=O)cc3)NC2=O)c1OC`: the growth in assay [1] was 85.1%; in assay [2] it was 101%; in assay [3], 107%; in assay [4] it was 102%; in assay [5], 83.1%; in assay [6], 99%. The growth in assay [7] is 81.3%; in [8] it was 94.4%; in assay [9], 100%; in assay [10] it was 98.1%; in assay [11], 96.5%; in assay [12], 116%. Besides, the growth in [13] was 67.5%; in assay [15], 93.1%; in [19] it was 96.2%; in assay [16], 98%; in assay [17], 95.7%; in assay [18], 101%.

In the case of `O=C(CN(C(=O)Cn1c(=O)n2nnnc2c2ccccc21)c1ccccc1C(F)(F)F)Nc1ccc(C(F)(F)F)cc1`, the growth in [1] is 110%; in assay [2] it was 101%; in assay [3], 103%; in [4], 104%; in assay [5], 116%; in assay [6], 103%. The growth in assay [7] is 104%; in [8], 101%; in assay [9], 115%; in assay [10] it was 102%; in assay [11] it was 102%; in [12], 110%. Besides, the growth in assay [13] was 91%; in [19], 102%; in assay [16] it was 101%; in assay [17] it was 98.9%; in assay [18] it was 108%.

For the molecule `Cc1ccc(O)c(N2C(=NCc3ccco3)NS(=O)(=O)c3cnccc32)c1`, the growth in assay [1] was 118%; in [2], 71.4%; in assay [3], 107%; in [4], 111%; in [5] it was 57.9%; in assay [6], 100%. In addition, the growth in assay [7] is 0.898% (active); in [8], 97.9%; in [9], 124%; in assay [10] it was 98.4%; in [11] it was 112%; in [12], 111%. Further, the growth in [13] is 106%; in assay [15], 100%; in assay [19], 118%; in assay [16], 96.7%; in assay [17], 103%; in assay [18] it was 107%.

Consider `Nc1n[nH]c2ccc([C@@H]3Nc4ccc5cn[nH]c5c4[C@H]4C5CCC(C5)[C@@H]34)cc12` (some centres undefined), for which the growth in assay [1] was 18.3%; in [2] it was 10.8%; in [3], 51.7%; in [4] it was 50.8%; in assay [5], -1.15% (active); in [6] it was 42%. For the same molecule, the growth is 13.2% in assay [7]; -19.6% (active) in assay [8]; 72.6% in assay [9]; 10.7% in assay [10]; 15% in assay [11]; 13.1% in assay [12]. The growth is -12.5% (active) in [13]; 23% in [15]; 16.4% in assay [20]; 39.4% in assay [16]; 31.9% in assay [17]; 61% in [18].

For the molecule `Cc1nn(-c2ccc(F)cc2)c2ncnc(Nc3ccc(NC(=O)Nc4ccc(Cl)c(C(F)(F)F)c4)cc3)c12`, the growth in assay [1] was 41.8%; in [2], 15.3%; in assay [3] it was 34%; in assay [4], 71.6%; in assay [5], 19.4%; in assay [6] it was 66%. Further, the growth in assay [7] was 6.74% (active); in assay [8], 48.2%; in [9], 26.8%; in assay [10] it was 38.1%; in assay [11] it was 11.2%; in [12], 37.9%. For the same molecule, the growth is 32.4% in [13]; 19.5% in assay [15]; 61.1% in assay [19]; 11% in assay [16]; 34.8% in assay [17]; 17.8% in assay [18].
